# Measured values published in PubChem BioAssay (NCI).
# About 79,000 compounds went through this panel and 15% of them were active in at least one assay; those are over-represented in the sample as a whole. Values without a mark were called inactive. Calls of active or inactive are those of the source. Rule as the data show it: active = growth inhibition above about 70%; inactive = the rest.
# Assays:
# [1] = NCI Yeast Anticancer Drug Screen. Data for the rad50 strain (AID 155);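 also: 0% = growth of vehicle-only cultures of the same strain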; conditions: S. cerevisiae rad50 strain growth inhibition, active compounds read high; at 50.0 µM unless noted
# Outline: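 Inhibition values express reduced yeast growth in compound-treated cultures relative to vehicle-treated controls.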
# [2] = NCI Yeast Anticancer Drug Screen. Data for the mec2-1 strain (AID 157); conditions: S. cerevisiae mec2-1 strain, active compounds read high; at 50.0 µM unless noted
# Outline: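 Growth inhibition is read against vehicle-treated controls after compound exposure of the mec2-1 yeast strain, which is defective in DNA damage repair or cell cycle control.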
# [3] = NCI Yeast Anticancer Drug Screen. Data for the sgs1 mgt1 strain (AID 161);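 also: 0% = growth of cultures given vehicle only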; conditions: S. cerevisiae sgs1 mgt1 strain, active compounds read high; at 50.0 µM unless noted
# Outline: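 Yeast cells carrying a defined DNA-repair defect were exposed to test compounds. Growth inhibition was measured relative to vehicle-treated controls.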
# [4] = NCI Yeast Anticancer Drug Screen. Data for the cln2 rad14 strain (AID 165);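 also: 0% = growth equal to vehicle treated cultures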; conditions: S. cerevisiae cln2 rad14 strain, active compounds read high; at 50.0 µM unless noted
# Outline: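 Growth inhibition, relative to vehicle-treated controls, is the read-out. The test organism is a yeast strain with defined genetic alterations, cln2 rad14.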
# [5] = NCI Yeast Anticancer Drug Screen. Data for the bub3 strain (AID 167); conditions: S. cerevisiae bub3 mutant strain, active compounds read high; at 50.0 µM unless noted
# Outline: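 Steps: expose the mutant yeast strain to compound; grow alongside vehicle-treated cultures; measure growth; express inhibition against the vehicle cultures.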
# [6] = NCI Yeast Anticancer Drug Screen. Data for the mlh1 rad18 strain (AID 175); conditions: S. cerevisiae mlh1 rad18 strain growth inhibition, active compounds read high; at 50.0 µM unless noted
# Outline: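 Cells of a genetically altered yeast strain, deficient in DNA damage repair, were treated with compound. Their growth was then compared with that of vehicle-treated cultures to give inhibition.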
Structure (SMILES),growth inhibition [1],growth inhibition [2],growth inhibition [3],growth inhibition [4],growth inhibition [5],growth inhibition [6]
O=C1c2sc(-c3ccc(Cl)cc3)cc2-n2cccc21,9.3%,15.4%,2.15%,2.5%,-9.2%,26.2%
O=C(Cc1ccccc1)C(c1ccccc1)C(c1ccccc1)c1ccccc1 (configuration not stated),-12.8%,-11.8%,5.25%,13.6%,-2.25%,-1.25%
Cc1nc2c(cnn2C)c(=O)n1C(C)C,3.3%,-0.3%,3.8%,-6.5%,-11.3%,3.4%
COc1cc(/C=C/C(=O)c2c(=O)o[nH][n+]2-c2ccccc2)ccc1[O-],-3.75%,-7.1%,16.1%,20.9%,-1.85%,-18.1%
O=C(NNC(=O)c1ccc2ccccc2c1)c1ccc(Cl)cc1,-19.2%,-51%,-11%,3.55%,-13.6%,-9.75%
NNC(=O)c1nnn(CCc2ccccc2)c1C(=O)NN,-1.45%,3.25%,-1.15%,5.55%,-9.55%,-3.9%
COC1OC(C)C(OC(=O)c2ccccc2)C(OC(=O)c2ccccc2)C1OC(=O)c1ccccc1 (configuration not stated),16.2%,-3.45%,3.75%,-23.6%,1.95%,12.7%
CCOC(=O)NNC(=O)Nc1ccc(O[Si](C)(C)C)cc1,13.4%,10%,10.3%,17.1%,9.75%,10.9%
Cc1cc(O)cc(C)c1O,7.05%,5.45%,2.8%,-23.4%,-0.3%,-7.75%
O=C(O)C1(C(=O)O)CCCCC1.[NH2-].[NH2-].[Pt+2],2.65%,17.5%,1.6%,22.2%,7.6%,15.8%
C=C1N(c2cc3ccccc3o2)C(=O)OC12CCCCC2,-37.5%,-2.2%,-8%,8.8%,-2.55%,18.9%
S=c1c2[nH]cnc2ncn1CCSC1=NC=NC2=NC=NC21 (configuration not stated),27.8%,-23.6%,-26.9%,-22.8%,-55%,-8.6%
COc1cc(C2c3cc4c(cc3[C@H](OCCN(C)C)[C@@H]3COC(=O)C23)OCO4)cc(OC)c1O (some centres not stated),83.2% (active),87.7% (active),83.3% (active),67.8%,78.2% (active),82.6% (active)
NCCCCCCCCCCN,-22.9%,-5.1%,-5.9%,-29.4%,-35.7%,-11.9%
CCC(=O)OC(C)COc1ccccc1 (configuration not stated),-6.2%,3.25%,-3.9%,-43.5%,-5.8%,-10.4%
CCOC(=O)C(SC(S(=O)(=O)c1ccccc1)S(=O)(=O)c1ccccc1)C(=O)OCC,33.3%,-1.75%,21.2%,21.6%,-2.05%,25.6%
CCc1cccc(CC)c1N1C(=O)CC(Sc2ccccc2N)C1=O (configuration not stated),-18.1%,-16.3%,-14.8%,-0.85%,-9.5%,-25.8%
CCOC(=O)C(Cc1ccccc1)NC(=O)c1ccc(N=NN(C)C)cc1 (configuration not stated),-19.8%,-31.7%,-37.2%,-8.15%,6.65%,-29.6%
O=c1ccc(-c2ccc(-n3ccnc3)cc2)nn1CCO,-39.4%,-49.5%,-24.7%,-2.7%,-38%,-10.8%

Structure (SMILES),growth inhibition [1],growth inhibition [2],growth inhibition [3],growth inhibition [4],growth inhibition [5],growth inhibition [6]
CCC(O)c1ccc(OCc2ccccc2)c(OC)c1 (configuration not stated),7.35%,-2.1%,24.6%,-43.1%,-4.05%,2.25%
O=C1OC(=O)c2c1nc1ccccc1c2-c1ccccc1,-31.5%,-3.9%,9.35%,26%,-6.15%,23.6%
CCN(CC)C(=O)C1CCN(CCOc2ccccc2)CC1,-14.2%,13.2%,1.55%,-10%,-0.25%,-26%
CCOC(=O)c1nc(N)nc(N)c1-c1ccc(Cl)cc1,3.6%,10.7%,-3.4%,-4.9%,15.6%,-1.2%
COC1=Nc2ccccc2N2CCN=C12,4.55%,-23.6%,-8.7%,-1.35%,-8.75%,-12.8%
O=C(OCc1ccccc1)ON1C(=O)C2C3C=CC(C3)C2C1=O (configuration not stated),-26.4%,-54.2%,12.5%,-9.1%,-19%,5.05%
CN(C)C1=C(Cl)C(=O)C(=O)c2cccnc21,32.3%,-2.9%,21.4%,5.2%,-16.4%,38.4%
CCOc1ccc(N=Nc2c(-c3ccccc3)nn(C(=O)CC(=O)Nc3ccccc3Cl)c2-c2ccccc2)cc1,20.6%,-8.2%,34.6%,3.5%,31%,18.7%
c1ccc2nc3c(cc2c1)NCC3,-2.3%,5.15%,-14.4%,-22.6%,-8.25%,-20.9%
CC(=O)Nc1cccc(OC(=O)Nc2ccc(F)c(Cl)c2)c1,57.6%,60.7%,71.7% (active),70.7% (active),56.8%,82% (active)
CN(C)CC=C(c1ccccc1)c1ccccc1,-11.9%,-16.4%,-3.3%,-4.05%,-8.85%,6.6%
CC1CCCN(CCC(=O)c2ccc(O)cc2)C1 (configuration not stated),38.2%,22.5%,26.3%,21.2%,7.35%,32.4%
Clc1ccc(-c2c(C3=NCCCN3)nnn2-c2ccc(Cl)cc2)cc1,-16.6%,-17.9%,-10.9%,11.7%,-3.6%,-25.7%
COc1ccccc1NC(=O)C1=C(C)NC(C)=C(C(=O)Nc2ccccc2OC)C1c1ccc(C)cc1,12.7%,-10.3%,3.75%,12.1%,12.3%,-0.85%
Nc1nc(=S)[nH]c(=S)[nH]1,22.9%,19.4%,10.9%,2.7%,17.2%,-4.45%
COc1cc(OC)c(/C=N/N=C(\N)NO)c(OC)c1,-8.95%,12.2%,-0.7%,9.65%,-1.15%,-9.75%
Cc1nc2c(cc1C(=O)NN)c(=O)n(C)c(=O)n2C,8.8%,-1.9%,-8.5%,-5.85%,-8.05%,31.6%
CCO[C@@H]1OC(=O)[C@H]2C(c3ccc(Cl)cc3)=NO[C@@H]12,-13.4%,-33.7%,0.05%,3.6%,29.8%,-4.9%
